From publication PMC5540273 (PLoS ONE, 2017)

Legend:
Conditions in all cases: concentration: 1 μM, replicates: in singlicate; n = 1
TESK1 = system: TESK1
TGFBR1 = system: TGFBR1
TGFBR2 = system: TGFBR2
TIE1 = system: TIE1
TIE2 = system: T1, TIE2
T1 construct: gene TEK

TLK1 = system: TLK1
TLK2 = system: TLK2
TNIK = system: TNIK
TNK1 = system: TNK1
TNK2 = system: TNK2
TNNI3K = system: TNNI3K
TRKA = system: T2, TRKA
T2 construct: gene NTRK1

TRKB = system: TRKB
TRKC = system: T3, TRKC
T3 construct: gene NTRK3

TRPM6 = system: TRPM6
TSSK1B = system: TSSK1B
TSSK3 = system: TSSK3
TTK = system: TTK
TXK = system: TXK
[1] = system: TYK2(JH1domain-catalytic)
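Note: KINOMEscan kinase panel screen.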

Row | Compound | %Inh (TESK1) [%] | %Inh (TGFBR1) [%] | %Inh (TGFBR2) [%] | %Inh (TIE1) [%] | %Inh (TIE2) [%] | %Inh (TLK1) [%] | %Inh (TLK2) [%] | %Inh (TNIK) [%] | %Inh (TNK1) [%] | %Inh (TNK2) [%] | %Inh (TNNI3K) [%] | %Inh (TRKA) [%] | %Inh (TRKB) [%] | %Inh (TRKC) [%] | %Inh (TRPM6) [%] | %Inh (TSSK1B) [%] | %Inh (TSSK3) [%] | %Inh (TTK) [%] | %Inh (TXK) [%] | %Inh [1] [%]
1 | CN(C)Cc1ccc(-c2ccc3c(Nc4ccc(Oc5ccccn5)cc4)ccnc3c2)o1 [GW567148] | 0 | 0 | 0 | 19 | 0 | 0 | 0 | 20 | 29 | 40 | 0 | 100 | 31 | 35 | 52 | 0 | 6 | 0 | 0 | 30
2 | Nc1ncc(-c2ccc3nccc(-c4ccncc4)c3c2)cc1S(=O)(=O)N1CCOCC1 [GSK1627798] | 2 | 0 | 5 | 3 | 0 | 0 | 0 | 0 | 0 | 11 | 0 | 90.2 | 90.7 | 74 | 0 | 0 | 0 | 8 | 0 | 0
3 | CCCCc1nn2ncccc2c1-c1ccnc(Nc2ccc(N3CCN(C)CC3)cc2)n1 [GW684941] | 39 | 80 | 91 | 93.6 | 80 | 0 | 0 | 25 | 86 | 62 | 41 | 88 | 78 | 66 | 61 | 9 | 7 | 50 | 74 | 44
4 | COc1cccc(NC(=O)NC2CCN(c3ccnc(Nc4cc(OC)c(OC)c(OC)c4)n3)C2)c1 (stereo not shown) [GSK1379763] | 1 | 4 | 0 | 28 | 0 | 10 | 0 | 0 | 0 | 9 | 0 | 54 | 63 | 89 | 3 | 3 | 20 | 5 | 1 | 20
5 | COc1ccc(-c2coc3ccc(-c4nnc(SCc5ccc(OC)c(C(F)(F)F)c5)o4)cc23)cc1 | 0 | 6 | 25 | 0 | 0 | 17 | 0 | 3 | 9 | 8 | 0 | 5 | 10 | 0 | 1 | 0 | 0 | 1 | 0 | 27
6 | Nc1ncnc2c1nc(-c1ccccc1)n2-c1ccccc1 [SKF-97293] | 19 | 9 | 4 | 9 | 11 | 0 | 19 | 0 | 8 | 0 | 0 | 37 | 48 | 36 | 50 | 2 | 22 | 0 | 15 | 68
7 | O=C(Nc1cccc(-c2nn3ccccc3c2-c2ccnc(Nc3cccc(C(F)(F)F)c3)n2)c1)c1c(F)cccc1F [GSK292658] | 0 | 6 | 0 | 31 | 0 | 0 | 0 | 0 | 75 | 22 | 0 | 0 | 0 | 0 | 11 | 2 | 5 | 20 | 48 | 20
8 | COc1cccc(C(=O)Nc2cccc(Oc3ccc4nc(NC(=O)C5CC5)cn4n3)c2)c1 | 0 | 0 | 40 | 84 | 67 | 4 | 0 | 54 | 48 | 5 | 87 | 0 | 0 | 0 | 17 | 6 | 0 | 13 | 37 | 0
9 | Cl.c1ccc(-c2ccc3c(Nc4ccc5[nH]ccc5c4)ccnc3c2)nc1 [GW440138] | 23 | 53 | 4 | 0 | 0 | 1 | 0 | 58 | 24 | 4 | 0 | 0 | 9 | 23 | 0 | 0 | 5 | 0 | 0 | 29
10 | CC(=O)Nc1nc2cnc(Nc3cc(NC(=O)c4cccc(C5(C#N)CC5)c4Cl)ccc3C)nc2s1 | 0 | 4 | 0 | 7 | 8 | 14 | 0 | 16 | 88 | 0 | 18 | 0 | 0 | 0 | 0 | 0 | 0 | 21 | 33 | 0
11 | COc1cccc(C2=C(Nc3ccc(Cl)c(C(=O)O)c3)C(=O)NC2=O)c1 [SB-390769] | 20 | 0 | 6 | 25 | 17 | 5 | 0 | 0 | 0 | 17 | 13 | 0 | 48 | 34 | 0 | 30 | 16 | 0 | 3 | 100
12 | c1ccc(-c2cnc3nccnn23)cc1 [AH20685] | 0 | 0 | 0 | 0 | 0 | 0 | 0 | 0 | 9 | 0 | 0 | 0 | 17 | 0 | 29 | 0 | 9 | 0 | 0 | 0
13 | CCc1ccc(-c2ccc3c(c2)-c2c(cnn2C)S(=O)(=O)N3C)cc1 | 3 | 0 | 2 | 33 | 0 | 0 | 0 | 8 | 0 | 0 | 0 | 0 | 0 | 0 | 1 | 5 | 0 | 0 | 0 | 0
14 | FC(F)(F)c1ccc(/C=C/c2cncnc2Nc2ccc3[nH]c(Cc4ccccc4)nc3c2)cc1 [GW709199] | 2 | 28 | 0 | 0 | 15 | 0 | 0 | 0 | 0 | 0 | 0 | 0 | 8 | 0 | 0 | 0 | 0 | 0 | 0 | 41
15 | CNC(=O)c1ccccc1Nc1nc(Nc2ccc(N3CCOCC3)cc2)ncc1Cl.Cl [GSK1576028] | 26 | 93 | 0 | 100 | 97.9 | 52 | 57 | 76 | 100 | 98.2 | 50 | 100 | 96.6 | 97.1 | 75 | 15 | 17 | 95 | 97.6 | 99.9
16 | Cn1cc(-c2ccc3c(c2)CCN3C(=O)Cc2cccc(Cl)c2)c2c(N)ncnc21 [GSK2606590] | 52 | 0 | 0 | 92.3 | 45 | 0 | 0 | 7 | 11 | 0 | 0 | 73 | 54 | 57 | 0 | 20 | 17 | 30 | 0 | 10
17 | Nc1ncc(-c2cccnc2)c2scc(-c3ccc4c(c3)CCN4C(=O)Cc3ccccc3)c12 [GSK683281] | 33 | 0 | 0 | 92.5 | 57 | 0 | 0 | 55 | 19 | 59 | 20 | 22 | 0 | 0 | 40 | 20 | 22 | 0 | 10 | 11
18 | COc1cc(Nc2nccc(N3CCC(NC(=O)c4cc5ccccc5s4)C3)n2)cc(OC)c1OC (stereo not shown) [GSK1379760] | 9 | 0 | 0 | 35 | 0 | 8 | 18 | 0 | 0 | 15 | 0 | 21 | 0 | 35 | 17 | 0 | 26 | 0 | 0 | 28
19 | CC(C)(C)c1ccc2nccc(Nc3cccc(O)c3)c2c1 [GW856795] | 0 | 42 | 88 | 0 | 2 | 12 | 0 | 0 | 19 | 0 | 0 | 72 | 40 | 31 | 0 | 0 | 60 | 0 | 79 | 42
20 | Fc1ccc(-c2ncn(C3CCNCC3)c2-c2ccnc(Oc3ccc(-c4ccccc4)cc3)n2)cc1 [SB-245391] | 19 | 59 | 16 | 46 | 31 | 3 | 35 | 11 | 10 | 0 | 42 | 13 | 0 | 19 | 19 | 0 | 15 | 22 | 8 | 32
